Screening results from PubChem BioAssay.
LMNA splice mod = qHTS Assay for Modulators of Lamin A Splicing; HeLa LMNA splicing GFP/RFP minigene ratio, 48 h; AID 1487, 2009; 200,000 compounds, 0.01% hits; Potency, µM (doses to about 46.1 µM), hits mostly inhibitors; active means well fitted inhibition curve with a large enough effect in the signal ratio, with a control signal flat, not every such curve was filed as active; inconclusive means small, poorly fitted or top-dose-only effect, or effect the other way, or a change in a side signal; the % refers to the signal ratio
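S3 HeLa cells stably expressing lamin A-EGFP splicing minigene plus DsRed2, 600 cells/well, 48 h compound exposure at 37C. Laser-scanning cytometry; analysed as GFP (500-530 nm)/RFP (575-640 nm) total intensity ratio; 0.5% DMSO vehicle.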
JMJD2E inh = qHTS Assay for Inhibitors of Human Jumonji Domain Containing 2E (JMJD2E); Lysine-specific demethylase 4E (Homo sapiens), B2RXH2; JMJD2E catalytic domain, FDH-coupled NADH fluorescence (FDH is formaldehyde dehydrogenase); Potency, µM (top dose mostly 57.1 µM), actives largely listed as inhibitors; 230,000 compounds, 1.6% hits; active means well fitted inhibition curve with a large enough effect, not every such curve was filed as active; inconclusive means small, poorly fitted or top-dose-only effect, or another doubt; inactive means no such curve, though single readings can be large or run the other way; further: nearly all actives have a fitted effect of over 50% in size
Target sequence (B2RXH2 1-337 limits assumed): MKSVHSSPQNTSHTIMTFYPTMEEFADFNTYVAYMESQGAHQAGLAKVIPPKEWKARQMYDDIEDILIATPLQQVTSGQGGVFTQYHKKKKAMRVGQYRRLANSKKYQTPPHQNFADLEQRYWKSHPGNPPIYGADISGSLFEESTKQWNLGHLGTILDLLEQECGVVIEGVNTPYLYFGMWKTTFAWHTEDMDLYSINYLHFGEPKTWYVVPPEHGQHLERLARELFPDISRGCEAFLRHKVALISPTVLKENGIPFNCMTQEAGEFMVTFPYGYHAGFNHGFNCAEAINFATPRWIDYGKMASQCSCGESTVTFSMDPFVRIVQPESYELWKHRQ
G9a inh = qHTS Assay for Inhibitors of Histone Lysine Methyltransferase G9a; 350,000 compounds, 8.8% hits; Potency, µM (highest dose often 102 µM), usual class: inhibitors; AID 504332, 2011; G9a H3K9 monomethylation, AlphaScreen, 2 h; Histone-lysine N-methyltransferase EHMT2 (Homo sapiens), Q96KQ7; further: nearly all actives have a fitted effect of over 75% in size
Target sequence (Q96KQ7 913-1193 limits assumed): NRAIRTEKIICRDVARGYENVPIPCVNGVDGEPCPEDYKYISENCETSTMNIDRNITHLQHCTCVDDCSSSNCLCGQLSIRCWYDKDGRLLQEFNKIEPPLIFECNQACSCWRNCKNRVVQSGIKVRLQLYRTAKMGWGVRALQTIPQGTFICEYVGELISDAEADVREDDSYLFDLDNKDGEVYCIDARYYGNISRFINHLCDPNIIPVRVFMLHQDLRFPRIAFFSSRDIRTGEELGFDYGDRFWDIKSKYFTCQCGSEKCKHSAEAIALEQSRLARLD
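Compounds were preincubated with 20 nM G9a for 15 min, after which biotinylated H3K9 peptide (500 nM) and SAM (20 uM) started a 2 h room-temperature reaction. Monomethylated product was quantified by antibody-based AlphaScreen chemiluminescence.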
ALDH1A1 inh = qHTS Assay for Inhibitors of Aldehyde Dehydrogenase 1 (ALDH1A1). Aldehyde dehydrogenase 1A1 (Homo sapiens), P00352. Purified ALDH1A1, NADH fluorescence, propionaldehyde substrate. Potency, µM (titrated, usually from 75.3 µM), hits mostly inhibitors. 220,000 compounds, 7.3% hits. AID 1030, 2008; active means well fitted inhibition curve with a large enough effect, not every such curve was filed as active; inconclusive means small, poorly fitted or top-dose-only effect, or another doubt; inactive means no such curve, though single readings can be large or run the other way
miR-21 act = qHTS Assay for Modulators of miRNAs and/orActivators of miR-21; HeLa miR-21 FLuc reporter, luciferase, 48 h; Potency, µM (highest dose often 38.3 µM), hits mostly activators; 340,000 tested, under 10 active; AID 2288, 2010;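 further: miR-21 action dims this reporter so a rising signal means less miR-21 action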
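HeLa miR-21-FLuc reporter line, endogenous miR-21; 2000 cells/well in DMEM/10% FBS; compound titration up to ~40uM final, 48 h, 37 degree Celsius; luciferase detection reagent, 15 min lysis, CCD luminescence.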
Sfp PPTase inh = qHTS Assay for Inhibitors of Bacillus subtilis Sfp phosphopantetheinyl transferase (PPTase); 4'-phosphopantetheinyl transferase ffp (Bacillus subtilis), Q9F4F7; Biochemical Sfp PPTase activity, qHTS; Potency, µM, most hits filed as inhibitors; 310,000 compounds, 3.5% hits; AID 1490, 2009;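 further: the enzyme is Sfp with the accession as filed and its product quenches rhodamine fluorescence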
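Compounds were incubated with enzyme (final 15 nM) for 15 min at room temperature before substrate addition started the reaction. Fluorescence at 525 nm excitation, 598 nm emission was recorded immediately and after 30 minutes.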
Numbers stand for hits; i = inactive; ? = inconclusive; nt = not tested or not shown; [ ] = dose if it differs, or a comment. Sampled rows, rich in hits. Any-hit rate of the full collection: about 13%. Unless noted, the call rests on the fitted dose curve; in most records, active means well fitted curve in the direction sought with a large enough effect; inconclusive means small, poorly fitted or top-dose-only effect, or another doubt; inactive means no such curve, though single readings can be large; an effect the other way counts as inactive or inconclusive.

SMILES	LMNA splice mod	JMJD2E inh	G9a inh	ALDH1A1 inh	miR-21 act	Sfp PPTase inh
Oc1c(C(c2ccc(Cl)cc2)N2CCOCC2)sc2nc(-c3ccco3)nn12 (stereo not drawn)	i	nt	?	nt	i	nt
CCCOc1ccc(N2C(=O)C3ON(c4ccccc4)C(CCC)C3C2=O)cc1 (stereo not drawn)	i	i	40µM	18µM	i	i
O=C(c1csnn1)N1CCC2(CC1)CCN(c1ccncc1)CC2	nt	nt	i[12.7 µM]	i	nt	i
CC(C)=NNc1nc2c(c(=O)[nH]c(=O)n2C)n1CCc1ccccc1	?	?	45µM	?	i	?
COc1ccc(Br)cc1/C=N/n1c(-c2ccccc2)n[nH]c1=S	nt	nt	3.55µM	nt	i	i
CC(C)(C)OC(=O)NCC(=O)Oc1cc2oc(=O)cc(-c3ccccc3)c2cc1Cl	?	?	i	25µM	i	i
CCc1ccc(NC(=O)c2ccc3c(c2)nnn3CC)cc1	nt	nt	i	nt	i	nt
COc1ccc(-n2c(-c3ccc(Cl)cc3Cl)n[nH]c2=S)c(OC)c1	nt	nt	nt	nt	i	i
Cc1ccc(C(=O)OC(C)C(=O)c2cc(C)c(C)cc2C)o1 (stereo not drawn)	nt	nt	i	nt	i	i
CSc1ncccc1C(=O)Nc1cccc(S(=O)(=O)N(C)c2ccccc2)c1	nt	nt	i[2.33 µM]	nt	nt	nt
CC1CN(CCOc2ccc(F)cc2)CC(C)O1 (stereo not drawn)	nt	nt	7.1µM	nt	i	i
COc1ccc2c(c1)CCc1c(C(=O)Nc3ccc(C#N)cc3)noc1-2	nt	nt	i	nt	i	nt
COc1ccc(OCC(=O)NC(=S)N2CCCc3ccccc32)cc1	i	?	?	8.9µM	i	56µM
COc1ccc(CN(C(=O)CSc2nnc(-c3ccccc3C)o2)c2ccc(F)cc2)cc1	?	i	i	2.51µM	i	i
CNc1nc2[nH]c(=O)c3c(c2s1)OC(N)=C(C#N)C3c1cccc(F)c1 (stereo not drawn)	i	i	i	7.08µM	i	79.4µM
O=C(c1cccc([N+](=O)[O-])c1)N1c2nc(-c3ccco3)nn2C2(CCCCC2)[C@@H]2CCCC[C@@H]21	i	nt	8.9µM	nt	i	nt
O=C(O)c1ccc(COc2ccccc2/C=C2\NC(=O)N(Cc3ccc(F)cc3)C2=O)cc1	nt	i	?	i	i	i
COc1ccccc1CN1CC[C@@]2(CCCN(C(=O)c3cccn3C)C2)C1	nt	nt	i[12.7 µM]	?	nt	i
CCCCSc1nnc2n(-c3cccc(C)c3)c(=O)c3c4c(sc3n12)CCCC4	nt	nt	i	nt	i	nt
Cc1cccc(-n2ccnc2SCC(=O)Nc2ccccc2C(F)(F)F)c1	i	nt	?	nt	i	nt
CC1(C)CC(=O)C(C=NCCN2CCN(C3CC(=O)N(c4ccc(Cl)c(Cl)c4)C3=O)CC2)=C(O)C1 (stereo not drawn)	i	i	?	22µM	i	i
CC(=O)Cn1cnc2c(cnn2-c2ccc(C)c(C)c2)c1=O	nt	nt	i	nt	i	i
O=C(O)c1ccccc1Nc1cc(Cl)cc(Cl)c1	nt	nt	nt	nt	nt	i
Oc1ccccc1N=Nc1nc(-c2ccccc2)c(-c2ccccc2)[nH]1	?	i	?	i	i	i
CCOC(=O)C1=C(C)N(C)C(=O)NC1c1cc2c(cc1[N+](=O)[O-])OCO2 (stereo not drawn)	nt	?	?	i	i	50µM
SMILES	LMNA splice mod	JMJD2E inh	G9a inh	ALDH1A1 inh	miR-21 act	Sfp PPTase inh
Cc1ccc(NC(=O)Cc2cc(C(=O)O)c3ccccc3n2)c(C)c1	i	i	i	i	i	i
CCOC(=O)/C(=C/c1c(C)n(C)c2ccc([N+](=O)[O-])cc12)C(C)=O	?	i	i	i	i	i
COc1ccc(S(=O)(=O)NCc2ccncc2)cc1OC	?	i	i	i	i	i
CCn1c(=O)n(CC)c2cc(N3CCCC3)c(NC(=O)c3cc(Cl)ccc3OC)cc21	nt	nt	40µM	nt	i	?
Cc1sc2nc(C3CC3)nc(N3CCN(S(=O)(=O)c4ccc(F)cc4)CC3)c2c1C	?	i	i	i	i	i
CC(=O)N[C@@H](CCC(=O)O)C(=O)O	nt	nt	i[12.7 µM]	nt	nt	i
COc1ccc(CNC(=O)C(=O)NCC(c2cccnc2)N2CCN(c3ccccc3F)CC2)cc1 (stereo not drawn)	i	nt	i	nt	i	nt
C=CCn1c(SCC(N)=O)nc2scc(-c3ccc(C)o3)c2c1=O	nt	i	?	10µM	i	22.4µM
CC1CCCCN1S(=O)(=O)c1ccc(N(C(=O)c2cnccn2)C(C(=O)NC2CCCC2)c2cccs2)cc1 (stereo not drawn)	i	i	i	4µM	i	i
CCOC(=O)C1C(=O)N(O)CC1c1cccc(Oc2ccccc2)c1 (stereo not drawn)	nt	i	i	i	i	i
COc1ccc(-n2nc3ccc(N)cc3n2)cc1Cl	nt	nt	i[0.501 µM]	nt	i	i
O=C(CCN1CCOCC1)NNC(=S)NC(=O)c1ccc(Br)cc1	?	i	7.9µM	?	i	i
CCc1ccc2[nH]c(=O)c(C(c3nnnn3Cc3ccco3)N3CCC(C)CC3)cc2c1 (stereo not drawn)	i	i	56.2µM	?	i	i
CCN=c1scc(C)n1/N=C/c1ccc(O)c(O)c1O	i	11µM	5µM	10µM	i	8.9µM
Nc1nonc1C(=O)NC(c1ccccc1)c1ccccc1	i	i	i	14µM	i	i
CN(Cc1ccccc1)c1nc2c(S(=O)(=O)c3ccccc3)nnn2c2ccsc12	nt	nt	i	nt	i	nt
CCn1c(CNC(=O)c2ccc(OC)cc2)nnc1SCC(=O)c1ccccc1	i	?	i	13µM	i	?
c1ccc(-c2ccccc2OCCN2CCCC2)cc1	nt	nt	7.9µM	nt	i	i
Cc1ccc(/C=N/n2c(-c3ccccc3)n[nH]c2=S)cc1	nt	nt	1.1µM	nt	i	i
Cc1cccc(CSc2nnc(-c3ccco3)o2)c1	nt	i	i	i	i	28.2µM
CC(NC(=O)CCCn1c(=O)c2cccn2c2cccnc21)c1ccccc1 (stereo not drawn)	nt	nt	i	nt	i	nt
O=C1c2ccccc2C(=O)c2c(NCCCN(CCO)CCO)cccc21	?	i	44.7µM	?	i	i
CCOC(=O)c1c(-c2ccc(-c3ccccc3)cc2)csc1NC(=O)CCN1CCOCC1	?	i	?	?	i	i
CC(=C1C(=O)c2ccccc2C1=O)N1CCN(CCN=CC2=C(O)CC(C)(C)CC2=O)CC1	i	i	?	14µM	i	i
COC(=O)c1sccc1S(=O)(=O)N(CC(=O)NCc1ccc(F)cc1)c1ccc(Cl)cc1	?	nt	i	nt	i	nt
COc1ccc(NC(=O)CSC2CC(=O)N(c3ccc4c(c3)OCCO4)C2=O)cc1 (stereo not drawn)	i	i	?	14µM	i	i
